# From the supplement of paper PMC6555819
# System: VDR:RXRa (NR concentration 270 nM, RXRa partner concentration 90 nM)
# Assay: PBM binding z-score (relative to random genomic background probes); higher = stronger binding; sequences stand for … in GC…GCGATTGACAGCGTAGAATGAAGG
# Protocol: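 Protein-binding microarray (Agilent 4x180K custom design, double-stranded 60-nt probes: 5' GC cap, 34-nt variable region, 24-nt constant primer region; full probe sequence given). Purified or IVT nuclear receptor:RXRα heterodimers (3:1 NR:RXRα, mostly 270:90 nM) or homodimers were incubated for 1 h in PBS with 2% milk and no ligand, then detected with Alexa488 antibodies. Fluorescence from o1-orientation probes (~5 replicates averaged) was converted to z-scores against 500 random hg19 background probes. Variable regions are seed direct-repeat (DR0–DR5) sites, all their single-nucleotide variants and half-site ablations.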
row,Sequence,PBM binding z-score
1,CATACAGGGTCACCTAGGCCAGAGTAGGGACGGC,5.14
2,CGTCCAAGGTCCGAGAGGTCAGTGAATGCCGAGT,3.27
3,CCGACTGGGGTAAAGGTTACCATACTCAGTACGA,1.18
4,CGAACTAGGTCAATGACAGTGAATCTCCGCACGC,1.15
5,CCGACTGGGGCATAATGTTACCATAAGCCAGCCC,-0.48
6,TGTCAAAGTTCAAAGGTATCGTAAGTATCCACAC,4.75
7,TAGCCTAGGTCATGCGGGCCACTATAGTGTCGGC,3.58
8,GCTAGCCGGCCATTTGGGTCACTCAATGACGGGC,0.203
9,ATCTCTAGGTAACAAGTCCAGTGAAAGAGAGGAC,0.103
10,CGTCCAAGGCCAGAGAGGTCAGTGAATGCCGAGT,4.04
11,TAGCCTAGGTCATGGGCCAGTATGCCACGCGAAC,1.98
12,CCCACTGGGCCAAAAAGGTCATTGATGCCGATAA,4.94
13,CGAACTAGGTCAGAACAGGACAATGAAGGATGAT,1.11
14,ACTTACGGGTCAACGAGGTTATAGCGCGCGTATA,7.58
15,ACAGACAGGTGAGTGAAGGTAACTCTGCTGGACG,-0.344
16,TCGAGTAGGTTAGTCGGGGCATTCACCCAACATA,2.41
17,TCTAGTTGGTCACGGAGGTCACACAAGACGGGTA,5.67
18,GCACATAGGTAATACAAGGTGAAAGTCCGATTGT,0.394
19,ATCTCGAGGTAAAGTTCAGTGAAAGATCGATAGA,1.64
20,GATACAGGGTCAGTTAGAGGCCAGAGTATGGAAA,2.97

row,Sequence,PBM binding z-score
1,CCGACTGGGGCAACGTTACCATAACGCACAGCCA,-0.557
2,CCGACTGGGGCATGAGGTTACCATAAGCCAGCCC,-0.146
3,TCATATAGGTAATACAGGAGAAAGTCGGCATCTA,0.996
4,TCATATAGGTGAAGGTGAAAGTCGAACGATATGA,0.278
5,TCGAGTAGGTTAGGGGCATTCTGAATGGCGTCGA,0.242
6,ACTAGCATGCCAAGTTTGGGTCACTCAAACAAAG,0.531
7,AGGCAAAGTTCATCTAGGTAACGTAAGATATGCT,4.86
8,TCTTGTAGATCATCAGGAGGTTAAGAAAGATCGA,0.351
9,ACAATGAGGTTAAGATCAGGGAAACAGAATACAT,1.3
10,CCTATTAGTTGACCATTAGGGCAACCGAAGCTCG,0.563
11,CGTCCAAGGTCATAGGAGGTCAGTTAAGACAGAT,6.3
12,TCTATTACTTGAAGGGCAACCGACGAGTCCGTTT,1.28
13,ACATGTAGGTTAGCTGGGGTCATTCAGACTAGGC,6.43
14,ACTACTAGTTGAGACGAGGGCAACCGATAGGTTG,0.46
15,CCTACTGGGCCACGAAACGTCATTGATTCAGTGA,-0.697
16,ACAGAGAGGTGATGAAGGTAACTCAGGCTATCAT,0.7
17,ATCGAAAGGCCGACGAGGTGAGTATACACCGTTT,0.176
18,CAAACTAGGTCACCGGAAGGTCAAACTCCGCATG,6.17
19,GCAGGCAGGTGAAACGCAGGTAACTCAGGGTGGC,0.85
20,TAGCCTAGGTCAGTTCGGGCCAGTATACGCTATA,0.785
